Test results as given in PMC5540273 (PLoS ONE, 2017).

Tests used:
Conditions in all cases: concentration: 1 μM, replicates: in singlicate; n = 1
PLK2 = test system: PLK2
PLK3 = test system: PLK3
PLK4 = test system: PLK4
PRKCD = test system: PRKCD
PRKCE = test system: PRKCE
PRKCH = test system: PRKCH
PRKCI = test system: PRKCI
PRKCQ = test system: PRKCQ
PRKD1 = test system: PRKD1
PRKD2 = test system: PRKD2
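Further: KINOMEscan kinase panel screen.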

| Structure (SMILES) | %Inh (PLK2) | %Inh (PLK3) | %Inh (PLK4) | %Inh (PRKCD) | %Inh (PRKCE) | %Inh (PRKCH) | %Inh (PRKCI) | %Inh (PRKCQ) | %Inh (PRKD1) | %Inh (PRKD2) |
| --- | --- | --- | --- | --- | --- | --- | --- | --- | --- | --- |
| COC(=O)Nc1nc2cc(Oc3ccc(NC(=O)Nc4cccc(SC)c4)cc3)ccc2[nH]1.Cl [GW697999] | 0% | 0% | 0% | 1% | 11% | 4% | 0% | 0% | 3% | 10% |
| O=C(Nc1n[nH]c2cc(-c3cccs3)ccc12)C1CC1 [SB-731284] | 9% | 28% | 29% | 17% | 11% | 0% | 0% | 0% | 0% | 0% |
| Cc1cc(-c2ccnc(Nc3cccc(C#N)c3)n2)cc(C)c1O [GSK1440913] | 0% | 0% | 15% | 0% | 6% | 5% | 5% | 12% | 0% | 0% |
| Cn1cc(-c2cnc(N)c3c(-c4ccc5c(c4)CCN5C(=O)Cc4ccccc4)csc23)cn1 [GSK2593074] | 41% | 16% | 19% | 9% | 0% | 0% | 0% | 0% | 6% | 0% |
| O=C(Nc1c(F)cccc1F)c1cc(C(=O)c2ccccc2F)c[nH]1 [GSK1326180] | 0% | 0% | 0% | 9% | 0% | 4% | 2% | 20% | 11% | 14% |
| CN(c1ccc2c(c1)nc(NCc1ccccc1)n2C)c1ccnc(Nc2ccc(CS(C)(=O)=O)cc2)n1.Cl [GW811603] | 0% | 79% | 62% | 100% | 36% | 0% | 0% | 0% | 0% | 0% |
| Cc1ccc(NC(=O)c2ccnc(N3CCCCC3)c2)cc1-c1ccc(C(=O)NCC2CC2)cc1 [GW775610] | 0% | 0% | 24% | 9% | 9% | 0% | 6% | 2% | 0% | 0% |
| Cl.Cl.NCC(NC(=O)c1cc(-c2cccnc2)c(-c2ccnc3[nH]ccc23)s1)c1ccccc1 (stereo not drawn) [GSK1323434] | 35% | 0% | 0% | 95.4% | 82% | 88% | 47% | 75% | 1% | 12% |
| Cc1ccc(-c2ccc3occ(-c4ccc(S(C)=O)cc4)c3c2)nn1 (stereo not drawn) | 0% | 0% | 2% | 1% | 0% | 0% | 0% | 13% | 30% | 9% |
